GALK inhibitor – blocks human galactokinase activity; P51570; Purified GALK, Kinase-Glo residual ATP luminescence; Potency, µM (top dose mostly 57.5 µM), actives largely listed as inhibitors; 270,000 compounds, 0.007% hits; AID 1868
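GALK at 5 nM final was combined with compound, 35 uM ATP and 100 uM galactose in HEPES pH8.0 with MgCl2 and DTT. The reaction ran one hour at room temperature before luminescent ATP detection.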
USP2a inh – inhibitors of human ubiquitin-specific protease USP2a; USP2 core, Ub-CHOP2 coupled fluorogenic reporter, 485/531; Potency, µM (top dose mostly 38.3 µM), hits mostly inhibitors; 330,000 compounds, 0.01% hits; O75604
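Deubiquitinase activity read as fluorescence (485/531 nm) after Ub-CHOP2 cleavage activates the enterokinase reporter on its substrate; USP2 core 10nM, Ub-CHOP2 and substrate 25nM each, 30min compound preincubation then 60min RT; data normalized to NEM, curves fitted.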
RGS4 inh – inhibitors of human regulator of G protein signaling 4 | Transcreener GDP fluorescence polarization, RGS4-accelerated GTP hydrolysis | P49798 | Potency, µM (doses to about 114 µM), usual class: inhibitors | AID 504845 | 390,000 compounds, 0.039% hits; further: nearly all actives have a fitted effect of over 75% in size
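MLSMR compounds (23 nl, pin-transferred) preincubated 10 min at room temperature with a 500nM (2x) first reagent, then RGS4 at 900nM (2x) plus Transcreener GDP mix added; fluorescence polarization (620/688 nm) read before and after 90 min at 30 °C.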
Eya2 inh – Eya2 (human) phosphatase inhibition; O00167; recombinant Eya2, OMFP fluorescence dephosphorylation (OMFP is methylfluorescein phosphate); Potency, µM (doses to about 76.9 µM), usual class: inhibitors; 330,000 compounds, 0.006% hits
Target sequence (O00167 whole entry, looked up): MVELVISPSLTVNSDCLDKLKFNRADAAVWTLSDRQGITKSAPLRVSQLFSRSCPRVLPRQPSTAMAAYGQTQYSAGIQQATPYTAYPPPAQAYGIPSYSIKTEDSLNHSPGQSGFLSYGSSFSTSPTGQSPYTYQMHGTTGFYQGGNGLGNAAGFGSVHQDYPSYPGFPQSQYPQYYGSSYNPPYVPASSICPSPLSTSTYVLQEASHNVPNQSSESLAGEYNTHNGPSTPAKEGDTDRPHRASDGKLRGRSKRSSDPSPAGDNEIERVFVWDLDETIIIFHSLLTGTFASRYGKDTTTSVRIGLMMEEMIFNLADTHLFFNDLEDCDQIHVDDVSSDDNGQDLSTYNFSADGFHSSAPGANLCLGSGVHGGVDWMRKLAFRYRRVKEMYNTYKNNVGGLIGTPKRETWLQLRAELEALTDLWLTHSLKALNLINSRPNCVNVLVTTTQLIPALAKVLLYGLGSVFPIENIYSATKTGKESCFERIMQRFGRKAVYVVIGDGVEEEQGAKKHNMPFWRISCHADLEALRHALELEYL
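Eya2 (0.2 uM) preincubated 10 min at ambient with compound, then OMFP substrate added at 50 uM; 10 min reaction in 50 mM HEPES pH 7.5, 50 mM NaCl, 5 uM MgCl2, 0.05% BSA, 1 mM DTT. Fluorescence read at Ex 485/Em 525 nm.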
rTrxR1 inhibitor – inhibitors of rat thioredoxin reductase 1. recombinant rTrxR1, NADPH fluorescence consumption, selenite substrate. 390,000 compounds, 1% hits. Potency, µM (doses to about 114 µM), actives largely listed as inhibitors. O89049. AID 588453; further: nearly all actives have a fitted effect of over 65% in size
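Rat TrxR1 (90 nM in the dispensed reagent) was pre-reduced with 400 uM NADPH for 5 min at room temperature, then incubated with compound for 15 min. After 400 uM selenite was added, NADPH fluorescence (Ex 340/Em 450 nm) was followed for 8 min.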
TrxR1 substrate – is turned over as a substrate by rat TrxR1; O89049; purified TrxR1 substrate turnover, NADPH consumption readout; Potency, µM (top dose mostly 114 µM); AID 588456; 390,000 compounds, 0.01% hits; further: nearly all actives have a fitted effect of over 50% in size
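Rat TrxR1, dispensed at 90 nM, was prereduced with 400 uM NADPH (final) for 5 min at ~22 deg C, then incubated with compound 15 min before 400 uM selenite. A first-read NADPH fluorescence drop versus no-compound background flagged substrates.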
Large screens that a line does not name were inactive; ! = not active in a repeat. Only some compounds are listed: those with a hit (about 1% of all), similar ones and a draw of the others. The call rests on the fitted dose curve; in most records, active means well fitted curve in the direction sought with a large enough effect; inconclusive means small, poorly fitted or top-dose-only effect, or another doubt; inactive means no such curve, though single readings can be large; an effect the other way counts as inactive or inconclusive.

N#Cc1c(-c2ccco2)nc(SCC(=O)Nc2cccc(Cl)c2)[nH]c1=O	rTrxR1 inhibitor 14µM
COc1ccc(C2C(C#N)=C(N)N(c3cccnc3)C3=C2C(=O)CC(C)(C)C3)cc1OC (stereo not drawn)	rTrxR1 inhibitor 17.8µM (no result: GALK inhibitor)
CCOC(=O)CN1C(=O)S/C(=C/c2ccco2)C1=O	none
COCCN1CCn2c(nc3cc(NC(=O)c4cccs4)ccc32)C1	rTrxR1 inhibitor 44.7µM
O=C(C[N+]12CN3CN(CN(C3)C1)C2)c1ccc(O)c(O)c1	none (no result: GALK inhibitor, USP2a inh, RGS4 inh, Eya2 inh)
O=c1c2ccccc2c(-c2n[nH]c(=S)o2)nn1Cc1ccccc1	rTrxR1 inhibitor inconclusive
CC(=O)c1c(O)cc(O)cc1O	rTrxR1 inhibitor 3.55µM (no result: GALK inhibitor, USP2a inh, Eya2 inh)
CC(C)(C)n1ncc2c(=O)n(Cc3cc(F)c(F)cc3Cl)cnc21	none (no result: GALK inhibitor, USP2a inh, RGS4 inh, Eya2 inh)
CC(C)OC(=O)c1nn2c(C(F)(F)F)cc(-c3ccc(Br)o3)nc2c1Br	rTrxR1 inhibitor 25.1µM
Cc1ccc(N2C(=O)CSCC2=O)cc1	none
COc1ccc(SCCN2CCN(CCc3ccccc3)CCC2=O)cc1	RGS4 inh inconclusive (no result: GALK inhibitor, USP2a inh, Eya2 inh)
CN(C)S(=O)(=O)c1cccc(NC(=S)Nc2cccc3cnccc23)c1	RGS4 inh inconclusive, rTrxR1 inhibitor 40µM
O=C(C[n+]1ccncc1)c1ccc2ccccc2c1	none (no result: GALK inhibitor, USP2a inh, RGS4 inh, Eya2 inh)
COc1cccc(C2C=C(c3ccc(OC)cc3OC)Nc3nnnn32)c1 (stereo not drawn)	rTrxR1 inhibitor 45µM
Cc1ccc(Nc2nc(N)nc(CN3CCCCCC3)n2)cc1	rTrxR1 inhibitor inconclusive
CCCS(=O)(=O)c1nc(S(=O)(=O)c2ccc(C)cc2)c(NC(C)c2ccccc2)s1 (stereo not drawn)	rTrxR1 inhibitor 35µM (no result: GALK inhibitor, USP2a inh, Eya2 inh)
Cc1csc2nc(COC(=O)c3ccc(NC(=O)c4ccccc4Br)cc3)cc(=O)n12	none (no result: GALK inhibitor, USP2a inh, Eya2 inh)
O=C(CSc1nnc(-c2cnccn2)n1Cc1ccco1)c1ccc(Cl)cc1	RGS4 inh inconclusive, rTrxR1 inhibitor 12.6µM
COc1ccc(-c2cc(N)n(S(=O)(=O)c3c(F)c(F)c(F)c(F)c3F)n2)cc1OC	rTrxR1 inhibitor 2.8µM
CCOC(=O)C1=C(COC(=O)/C=C/c2ccc(C)o2)NC(=O)NC1C (stereo not drawn)	rTrxR1 inhibitor 50µM (no result: GALK inhibitor)
Cc1ccc(NC(=O)c2nc(S(=O)(=O)Cc3ccccc3C)ncc2Cl)cc1C	RGS4 inh inconclusive, rTrxR1 inhibitor 32µM
CC(=O)c1ccc(OCc2cc(C(=O)N(C)Cc3ccccn3)no2)cc1	rTrxR1 inhibitor 50.1µM
O=S(=O)(CCSc1nc2ccccc2o1)c1nc2ccccc2s1	rTrxR1 inhibitor 1.1µM
Cc1ccc(N2C(=O)CS/C2=C(\C(Cl)=C(Cl)Cl)[N+](=O)[O-])cc1	RGS4 inh inconclusive, rTrxR1 inhibitor 32µM
Clc1nc(CN2CCOCC2)nc2sc3c(c12)CCC3	none
O=c1[nH]c2cc3c(cc2cc1C(c1nnnn1CC1CCCO1)N1CCCCCC1)OCCO3 (stereo not drawn)	rTrxR1 inhibitor 22µM
COc1ccccc1/C=C/c1nc2ccccc2[nH]1	none (no result: GALK inhibitor, USP2a inh, RGS4 inh, Eya2 inh)
O=S(=O)(Nc1cccc2cccnc12)c1cccs1	none (no result: GALK inhibitor, USP2a inh, Eya2 inh)
COc1cc(C(C#N)N2N=C(c3ccccc3)CC2c2ccccc2)ccc1O (stereo not drawn)	none
CN1C2CCC1/C(=C\c1ccc(F)cc1)C(=O)/C2=C/c1ccc(F)cc1	none
O=C(Cc1ccc2ccccc2c1)NO	none (no result: GALK inhibitor, USP2a inh, RGS4 inh, Eya2 inh)
Cc1nn(-c2ccccn2)c2c1-c1nc(N)sc1CC2	rTrxR1 inhibitor inconclusive (no result: GALK inhibitor, USP2a inh, RGS4 inh, Eya2 inh)
c1ccc2c(CCc3c[nH]c4ccccc34)ccnc2c1	rTrxR1 inhibitor inconclusive (no result: GALK inhibitor, USP2a inh, RGS4 inh, Eya2 inh)
O=C(Cc1ccccc1)n1nc(-c2ccco2)nc1SCc1ccccc1	none
O=S(=O)(CCSc1ccccn1)c1nc2ccccc2s1	RGS4 inh inconclusive, rTrxR1 inhibitor 14µM
CCOC(=O)CN1C(=O)S/C(=C/c2ccc(N3CCCCC3)o2)C1=O	RGS4 inh inconclusive, rTrxR1 inhibitor 50µM
Cc1cc(C)nc(N2N=C(C(C)(C)C)CC2=O)n1	rTrxR1 inhibitor 40µM
Cc1ccc(NC(=O)COC(=O)c2ccccc2OCC(=O)Nc2ccc(Br)cc2)c(C)c1	none (no result: GALK inhibitor, USP2a inh, RGS4 inh, Eya2 inh)

Assay outcomes as filed in PubChem BioAssay.
